PubChem BioAssay (NCI)
The panel holds about 83,000 compounds, 20% with a hit somewhere; the sample as a whole holds those more often.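 96-well plates, one dose, 48 hours. Percent growth reported; active if below 10.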 Values without a mark were called inactive. Activity calls are given as the source filed them.

Experiments:
Experiment in all cases: NCI-60 one-dose screen, 48 h (100 = growth as untreated, 0 = no growth, -100 = all killed)
Conditions in all cases: 10 µM unless noted
HCT-15 colon = test system: HCT-15 colon
HT29 colon = test system: HT29 colon
SNB-75 CNS = test system: SNB-75 CNS
U251 CNS = test system: U251 CNS
PC-3 prostate = test system: PC-3 prostate
SK-MEL-5 melanoma = test system: SK-MEL-5 melanoma
UACC-62 melanoma = test system: UACC-62 melanoma
LOX IMVI melanoma = test system: LOX IMVI melanoma
SK-MEL-28 melanoma = test system: SK-MEL-28 melanoma
SK-MEL-2 melanoma = test system: SK-MEL-2 melanoma
EKVX NSCLC = test system: EKVX NSCLC
SN12C renal = test system: SN12C renal
UO-31 renal = test system: UO-31 renal
TK-10 renal = test system: TK-10 renal
A498 renal = test system: A498 renal
CCRF-CEM leukemia = test system: CCRF-CEM leukemia
MOLT-4 leukemia = test system: MOLT-4 leukemia
SNB-19 CNS = test system: SNB-19 CNS
ACHN renal = test system: ACHN renal
CAKI-1 renal = test system: CAKI-1 renal

| SMILES | growth (HCT-15 colon) | growth (HT29 colon) | growth (SNB-75 CNS) | growth (U251 CNS) | growth (PC-3 prostate) | growth (SK-MEL-5 melanoma) | growth (UACC-62 melanoma) | growth (LOX IMVI melanoma) | growth (SK-MEL-28 melanoma) | growth (SK-MEL-2 melanoma) | growth (EKVX NSCLC) | growth (SN12C renal) | growth (UO-31 renal) | growth (TK-10 renal) | growth (A498 renal) | growth (CCRF-CEM leukemia) | growth (MOLT-4 leukemia) | growth (SNB-19 CNS) | growth (ACHN renal) | growth (CAKI-1 renal) |
| --- | --- | --- | --- | --- | --- | --- | --- | --- | --- | --- | --- | --- | --- | --- | --- | --- | --- | --- | --- | --- |
| CN1C(=C2C(=O)OC(C)(C)OC2=O)CCC1C(=O)NCc1ccc(Cl)cc1Cl (configuration not stated) | 101% | 79.5% | 107% | 95.5% | 83% | 91.6% | 86.9% | 93.5% | 93% | 91.7% | 97.5% | 93.3% | 85% | 93.8% | 59.5% | 86.4% | 94.6% | – | – | – |
| COc1ccccc1/C=C1\Oc2cc(OCCN3CCC(Cc4ccccc4)CC3)ccc2C1=O | 52.5% | 31.2% | – | 78.2% | 81.8% | 90.9% | 92.1% | 70.7% | 87.5% | 116% | 86% | 88.8% | 65.5% | 94.5% | 47.7% | 70.7% | – | 90.8% | 105% | 82.5% |
| CNC(C)[C@H]1CCC2C3CCC4C[C@@H](N(C)C(=O)c5ccccc5)CC[C@]4(C)C3CC[C@@]21C (some centres not stated) | -42.2% (active) | -33.3% (active) | 15.5% | 29.9% | 16.3% | -74.2% (active) | -66% (active) | -52.2% (active) | -71.4% (active) | 38.7% | 24.5% | 34.6% | -9.71% (active) | 65.4% | 57.3% | 21.7% | 16.5% | – | – | 58.2% |
| O=C(COc1ccc(/C=C2\Cc3ccc(Cl)cc3C2=O)cc1)Nc1nc2ccccc2s1 | 106% | 116% | 88% | 97.8% | 92% | 105% | 98.2% | 72.8% | 108% | – | 117% | 102% | 69.1% | 151% | 130% | 73.5% | 69.8% | – | 94.2% | – |
| CCCCCCn1c(-c2ccc(C(=O)O/N=C(\N)c3ccc4c(c3)OCO4)cc2)nc(-c2ccccc2)c1-c1ccccc1 | 7.82% (active) | 36.3% | – | 8.25% (active) | 23.2% | 62% | 48.1% | -95.1% (active) | 59.1% | 70.9% | -33.5% (active) | -7.53% (active) | -89.2% (active) | -9.77% (active) | 37.2% | -34.4% (active) | – | 55.3% | -88.2% (active) | -21.3% (active) |
| CC/C=C\C[C@@H]1C/C=C2/C(=O)C=C[C@H]2C/C=C\CCCC(=O)O1 | -43.5% (active) | -72.4% (active) | 32.2% | -94.2% (active) | -37.6% (active) | -89.3% (active) | -61.1% (active) | -77.1% (active) | -75.6% (active) | – | -25.1% (active) | -28.8% (active) | -91.9% (active) | -42.5% (active) | -88.4% (active) | -28.7% (active) | -24.9% (active) | – | -86.2% (active) | 9.49% (active) |
| O=C1c2ccccc2NC(n2sc3ccccc3c2=O)N1c1ccccc1 (configuration not stated) | 91.5% | 90.6% | 94% | 104% | 92.9% | 105% | 93.3% | 87.9% | 116% | 99.5% | 85.5% | 98.4% | 78.4% | 109% | 89.2% | 104% | 99.4% | – | 99.6% | 93.9% |
| CCOC(=O)c1sc2ncc(-c3ccc(OC)cc3)n2c1C | 90.2% | 102% | 92% | 105% | 92.1% | 94.3% | 78.6% | 93.4% | 106% | 103% | 94.8% | 92.1% | 79.3% | 156% | 107% | 94.6% | 94.5% | – | -100% (active) | 96.3% |
| CC[C@H](C)C(=O)O[C@H]1CCC=C2C=C[C@H](C)[C@H](CC[C@@H]3CC=CC(=O)O3)[C@H]21 | 85.7% | 67.7% | 68.9% | 88.1% | 61.6% | 77% | 82.3% | 53.3% | 94.8% | 81.7% | 110% | 67.7% | 71.8% | 105% | 97% | 6.89% (active) | 45.6% | – | 86.9% | 90.5% |
| CCCCCCCCCCCCCCCCCCOc1ccc(CC(=O)OCC[N+]2(C)CCCCC2)cc1 | 97.5% | 91.4% | 102% | 91.9% | 92.2% | 100% | 88.8% | 94.7% | 106% | 104% | 97.9% | 89.1% | 94.1% | 99.1% | 100% | 89.8% | 98.6% | – | 97.5% | 100% |
| S=C(c1cccs1)N1CCN(c2cccc(Cl)c2)CC1 | 88.7% | 89.8% | – | 93.7% | 89.5% | 92.1% | 88.1% | 109% | 104% | – | 115% | 101% | 88.8% | 101% | 96.7% | 87.9% | 92.5% | 102% | 100% | 92.4% |
| N#C/C(=C\c1ccc(F)cc1)n1nc2cccc(F)c2n1 | 30.6% | 25.6% | – | 28.1% | 53.7% | 73% | 45.7% | 20.6% | 53.2% | 58.7% | 71.1% | 76.2% | 41% | 60.7% | 11.7% | 25.6% | – | 63.6% | 42.9% | 24.8% |
| O=C(O)c1cn(C2CC2)c2cc(N3CCN(C(=O)Nc4nc(-c5ccccc5)cs4)CC3)c(F)cc2c1=O | 29.9% | 4.04% (active) | – | 9.17% (active) | 11.3% | 3.08% (active) | 15.2% | -81.8% (active) | 52.9% | -10.8% (active) | 37.5% | 4.91% (active) | 5.5% (active) | 26.3% | -0.916% (active) | 23% | 22.9% | 21.6% | 25.2% | 63.6% |
| O=c1c2cc(F)ccc2sc2c(NCCCNCCO)nc3ccc(F)cc3c12 | 47.9% | -0.699% (active) | – | 38.4% | 50.6% | 80.7% | 88.6% | -76.7% (active) | 94% | 97.3% | 75.4% | 66.1% | 31.1% | 67.5% | 26.9% | 15.1% | 18.8% | – | 46.9% | 27.1% |
| COc1ccc(-c2cc3c4c(nc5ccccc5c4c2)CC(c2cc(OC)c(OC)c(OC)c2)O3)cc1 (configuration not stated) | 45.6% | 45.2% | – | 54.8% | 52.3% | 62.6% | 52% | 38.4% | 44% | 66.3% | 65% | 32.3% | -26.3% (active) | 7.8% (active) | 70.4% | 99.1% | 102% | 40.1% | -46% (active) | 1.26% (active) |
| COc1cccc(-c2nc(-c3ccc(NC(=O)C(C)C)cc3)[nH]c2-c2ccnc(Br)c2)c1 | 7.17% (active) | 23% | – | 32% | 18.7% | 6.14% (active) | 37.1% | 15.2% | 47% | 22% | 45.1% | 61.7% | 12.1% | 54% | 2.23% (active) | 21.8% | 14.3% | 44.6% | 28.8% | 36.2% |
| C#Cc1cccc(NC(=O)c2ccc(NC(=O)C=C)cc2)c1 | 60.9% [8.25 µM] | 44% [8.25 µM] | – | 80.6% [8.25 µM] | 67.7% [8.25 µM] | 97.7% [8.25 µM] | 73.9% [8.25 µM] | 79.6% [8.25 µM] | 98.2% [8.25 µM] | 79.3% [8.25 µM] | 102% [8.25 µM] | 67.5% [8.25 µM] | -67.2% [8.25 µM] (active) | 69.9% [8.25 µM] | 40.8% [8.25 µM] | 71.5% [8.25 µM] | 76.8% [8.25 µM] | 84.5% [8.25 µM] | 63.8% [8.25 µM] | 63.2% [8.25 µM] |
